Inconclusive results are not listed. Active and inactive are the calls of the source. Calls come from the whole dose curve; as a rule, active = well fitted inhibition curve with a large enough effect; inconclusive = small, poorly fitted or top-dose-only effect; inactive = flat fitted curve, though single readings scatter.
Tests used:
Assay in all cases: qHTS profiling for inhibitors of Plasmodium falciparum proliferation (AID 504749); note: nearly all actives have a fitted effect of over 60% in size
Details in all cases: P. falciparum in erythrocytes, SYBR Green DNA, 72 h; series mostly up to 28.7 µM
7G8 = tested on: 7G8
Procedure, shortened: (§1)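 In a 72 h erythrocytic culture (37 C, humidified, 5% CO2) at 2.5% hematocrit and 0.3% starting parasitemia, compounds were tested; SYBR Green I in detergent lysis buffer stained parasite DNA overnight.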

AA1029 = tested on: AA1029
Procedure, shortened: as §1

AS120 = tested on: AS120
Procedure, shortened: as §1

ATS189 = tested on: ATS189
Procedure, shortened: as §1

ATS95 = tested on: ATS95
Procedure, shortened: as §1

C2A = tested on: C2A
Procedure, shortened: as §1

CP185 = tested on: CP185
Procedure, shortened: as §1

CP191 = tested on: CP191
Procedure, shortened: as §1

CP192 = tested on: CP192
Procedure, shortened: as §1

CP194 = tested on: CP194
Procedure, shortened: as §1

CP201 = tested on: CP201
Procedure, shortened: as §1

CP203 = tested on: CP203
Procedure, shortened: as §1

CP211 = tested on: CP211
Procedure, shortened: as §1

CP215 = tested on: CP215
Procedure, shortened: as §1

CP217 = tested on: CP217
Procedure, shortened: as §1

CP237 = tested on: CP237
Procedure, shortened: as §1

CP238 = tested on: CP238
Procedure, shortened: as §1

CP247 = tested on: CP247
Procedure, shortened: as §1

CP250 = tested on: CP250
Procedure, shortened: as §1

CP252 = tested on: CP252
Procedure, shortened: as §1

Measured: Potency

CCCC(=O)O
inactive: all assays above

Cc1cc(-c2ccc(N=Nc3ccc4c(S(=O)(=O)O)cc(S(=O)(=O)O)c(N)c4c3O)c(C)c2)ccc1N=Nc1ccc2c(S(=O)(=O)O)cc(S(=O)(=O)O)c(N)c2c1O
inactive: all assays above

O=P(O)(O)O
inactive: all assays above

CC(C)(CO)[C@@H](O)C(=O)NCCC(=O)NCCSSCCNC(=O)CCNC(=O)[C@H](O)C(C)(C)CO
inactive: all assays above

CNC(=O)c1c(I)c(C(=O)NCC(=O)Nc2c(I)c(C(=O)O)c(I)c(C(=O)NCCO)c2I)c(I)c(N(C)C(C)=O)c1I
inactive: all assays above

COC(=O)C(CN)c1c[nH]c2ccc(OC)cc12 (stereo not given)
inactive: all assays above

CCCCC
inactive: all assays above

CO[C@H]1C[C@@H]2CC[C@@H](C)[C@@](O)(O2)C(=O)C(=O)N2CCCC[C@H]2C(=O)O[C@H]([C@H](C)C[C@@H]2CC[C@@H](OC(=O)C(C)(CO)CO)[C@H](OC)C2)CC(=O)[C@H](C)/C=C(\C)[C@@H](O)[C@@H](OC)C(=O)[C@H](C)C[C@H](C)/C=C/C=C/C=C/1C
inactive: all assays above

CCCCCCCCCCCCCCCCCCCCCC(=O)Nc1ccn([C@@H]2O[C@H](CO)[C@@H](O)[C@@H]2O)c(=O)n1
inactive: all assays above

CC(C)[C@@H](N)C(=O)O
inactive: all assays above

Cc1cc(=O)c(C(=O)N[C@@H](C(=O)N[C@@H]2C(=O)N3C(C(=O)O)=C(CSc4nnnn4C)CS[C@H]23)c2ccc(O)cc2)c[nH]1
inactive: all assays above

O=C(/C=C/c1cccc(F)c1)NC1CC1
inactive: all assays above

CCOC(=O)c1cc(-c2ccccc2)nc2ccc(C)cc12
inactive: all assays above

CCCCCCCCCCCCCCCCCC(=O)OC[C@@H](O)[C@H]1OC[C@H](O)[C@H]1O
inactive: all assays above
